Most compounds without a hit are left out; they make up all but 28% or so of the library.
Mac1 fbg inh: inhibitors of human CD11b/CD18 binding to fibrinogen; P05107+P11215; K562 CD11b/CD18 adhesion to fibrinogen, ATPlite luminescence; Mn2+ added to activate the integrin; inhibition, % at 10 µM; actives 0.54% (n = 93,000); AID 1497;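 active = primary inhibition of 50% or more at 10 µM, then 40% or more on retest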
CYP2C9 inh: inhibitors of human CYP2C9. CYP2C9 Supersomes, luciferin-H conversion, luminescence. inhibition, % at 5 µM. actives 20% (n = 96,000). AID 777;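 active = blocking of liver enzyme CYP2C9 beyond about 50% at 5 µM, limit read from the data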
Target sequence (P11712 whole entry, looked up): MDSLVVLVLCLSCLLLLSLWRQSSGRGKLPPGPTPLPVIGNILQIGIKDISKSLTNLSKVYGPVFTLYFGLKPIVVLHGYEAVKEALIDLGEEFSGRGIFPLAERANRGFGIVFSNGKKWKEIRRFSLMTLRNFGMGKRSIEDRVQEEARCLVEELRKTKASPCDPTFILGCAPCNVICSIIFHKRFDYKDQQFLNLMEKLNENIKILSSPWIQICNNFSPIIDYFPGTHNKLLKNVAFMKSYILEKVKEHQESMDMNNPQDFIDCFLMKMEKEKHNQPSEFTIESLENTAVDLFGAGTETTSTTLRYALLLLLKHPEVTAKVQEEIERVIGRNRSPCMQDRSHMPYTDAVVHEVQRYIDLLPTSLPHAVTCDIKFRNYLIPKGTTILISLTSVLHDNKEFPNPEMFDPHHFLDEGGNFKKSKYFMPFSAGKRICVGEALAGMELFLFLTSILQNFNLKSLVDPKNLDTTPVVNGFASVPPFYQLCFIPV
CYP2C19 act: cytochrome P450 2C19 (human) activation; P33261; recombinant CYP2C19, luciferin-H EGE luminescence; hits give high values; 0 = fully inhibited enzyme, 1 = untreated enzyme; activation factor at 5 µM; 96,000 tested, under 10 active; AID 1025;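 active = activation factor of at least 2 at 5 µM in the primary screen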;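 note: 0 = wells with 2.5 mM tranylcypromine and 1 = vehicle-only wells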
CYP2C9 activ: increases human cytochrome P450 2C9 activity; P11712; recombinant CYP2C9, luciferin-H conversion, luminescence; hits give high values; factor 1 = untreated enzyme, 0 = blocked; activation factor at 5 µM; actives 1.4% (n = 96,000);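 active = activation factor of 2 or more for CYP2C9 at a 5 µM dose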;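 note: 0 = sulfaphenazole-blocked wells and 1 = vehicle-only wells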
CYP2C19 inh: inhibitors of human CYP2C19. P33261. CYP2C19 Supersomes, luciferin-H EGE luminescence, 30 min. inhibition, % at 5 µM. actives 21% (n = 96,000);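 active = CYP2C19 inhibition above a set limit at 5 µM in the primary screen, cut at about 50% in these data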;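 note: plate controls were negative control wells for no effect and 2.5 mM tranylcypromine positive control for full effect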
Mac1 fbg enh: CD11b/CD18-fibrinogen binding enhancement; P05107+P11215; K562 CD11b/CD18 adhesion to fibrinogen, ATPlite luminescence; activation, % at 10 µM; actives 0.07% (n = 93,000);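 active = 10 µM primary screen giving 50% or more activity, confirmed by 40% or more on retest at that dose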
An asterisk follows results filed as active; . = not tested or not shown.

SMILES	Mac1 fbg inh	CYP2C9 inh	CYP2C19 act	CYP2C9 activ	CYP2C19 inh	Mac1 fbg enh
Cc1nn(-c2ccccc2)c(Cl)c1/C=C(\CC(=O)O)c1nc2ccccc2s1	1.6	74.3*	0.8	0.3	19.1	-1.7
CC(Sc1ncc(C#N)c(N)n1)C(=O)Nc1ccccc1 (stereo not drawn)	-20.4	5.5	0.8	0.9	24.0	-2.0
N#Cc1nc(COc2ccccc2)oc1N1CCCC1	-4.0	31.0	0.1	0.7	88.0*	1.7
CCCC1(CCC)NC(=O)N(CC(=O)c2cc(C)n(-c3ccc4c(c3)OCO4)c2C)C1=O	8.9	.	.	.	.	6.9
FC(F)(F)c1nc(N2CCCC2)ncc1-c1nnnn1-c1ccccc1	.	51.6*	0.2	0.5	82.3*	.
CC(C)N1CCC2(CC1)C(C#N)=C(N)NC(S)=C2C#N	-4.1	.	.	.	.	-1.6
N=C1C(c2nc3ccccc3c(=O)[nH]2)=C(O)CN1CCO	-5.6	-1.5	1	1	4.6	-2.0
CC(C)C(=O)NC(c1ccco1)c1c(O)ccc2ccccc12 (stereo not drawn)	12.2	65.5*	0.7	0.3	26.0	-0.9
Cc1ccc(S(=O)(=O)N(CC(=O)NCCC2=CCCCC2)Cc2ccccc2)cc1	-14.3	56.7*	0.6	0.4	39.1	-2.0
COc1cccc(NC(=O)N2CCCC(C(=O)Nc3ccccc3OC)C2)c1 (stereo not drawn)	2.0	-60.3	1	1.6	4.5	0.5
O=S(=O)(c1ccccc1Cl)N1CCCC1c1nc(-c2ccc(Cl)cc2)no1 (stereo not drawn)	94.9	-9.3	0.7	1.1	27.9	-10.8
CN(C)S(=O)(=O)c1cccc(CSc2cccc[n+]2[O-])c1	23.1	5.6	1	0.9	4.2	1.1
Cc1ccc(-c2csc3ncnc(-n4cnc5ccccc54)c23)cc1	7.9	.	.	.	.	-0.7
Cc1ccccc1Cn1c(-c2cncs2)nc2ccccc21	7.4	39.4	0.2	0.6	75.5*	-0.7
CCc1nc(N)c(C#N)c(-c2cccnc2)c1C	7.7	-11.4	1	1.1	3.3	-2.5
COc1ccc(CCNC(=O)CSc2ccc3ccccc3c2)cc1OC	3.3	.	.	.	.	0.3
COC(=O)c1ccccc1S(=O)(=O)N(CCCO)Cc1cc2c(C)ccc(C)c2[nH]c1=O	13.9	84.3*	0.5	0.2	53.7*	-1.3
COc1cc(C)ccc1OCCOc1ccccc1Cl	-8.0	28.4	0.3	0.7	70.0*	2.5
CCOc1ccccc1NC(=O)CSc1nnc2c(CC)c(C)nc(N)n12	-5.6	-37.4	0.8	1.4	20.2	4.0
COC(=O)c1cnn(-c2cc(Oc3cccc(C)c3)ncn2)c1N	3.2	69.9*	0.7	0.3	34.7	-2.9
CCOC(=O)c1sc(NC(=O)c2ccco2)nc1-c1ccccc1	-39.0	-11.3	1.2	1.1	-15.4	0.0
CCn1c2ccccc2c2cc(NC(=O)COC(=O)C3CCC(=O)N3)ccc21 (stereo not drawn)	-23.5	-107.0	0.7	2.1*	27.2	-2.5
O=C1N/C(=N/N=C/c2ccccc2)SC1(c1ccccc1)c1ccccc1	-7.9	93.9*	0.8	0.1	20.5	4.1
Cc1cc(-c2csc(N)n2)c(C)n1CCC(C)C	-21.0	80.6*	0	0.2	95.1*	7.1
COc1ccc(CCNC(=O)CSc2nnc(-c3cccc(C)c3)o2)cc1OC	7.1	35.5	0.4	0.6	56.0*	-1.9
SMILES	Mac1 fbg inh	CYP2C9 inh	CYP2C19 act	CYP2C9 activ	CYP2C19 inh	Mac1 fbg enh
CN(c1ccc(C(=O)NCCc2ccccc2)cc1)S(C)(=O)=O	1.1	3.6	0.9	1	12.3	-5.2
O=C(CCCNC(=O)/C(=C/c1ccc(F)cc1)NC(=O)c1ccccc1)OCc1ccccc1	-2.5	.	.	.	.	-2.2
Cc1oc2cc(O)ccc2c(=O)c1Oc1ccccc1	.	-100.1	0.7	2*	27.4	.
CC(=O)Nc1cccc(NC(=O)C2CCCN2C(=O)Nc2ccc(C)cc2)c1 (stereo not drawn)	3.5	5.8	1	0.9	-1.5	-3.4
O=C(CN1C(=O)CCS(=O)(=O)c2ccccc21)Nc1cccc(F)c1	-3.0	-21.2	1.1	1.2	-11.7	7.9
CCCC(c1nnnn1CS(=O)(=O)c1ccc(C)cc1)N1CCN(c2ccc(F)cc2)CC1 (stereo not drawn)	0.4	9.5	1.1	0.9	-5.4	13.8
Cc1noc2ncnc(Oc3ccc(F)cc3)c12	-6.2	-7.1	1	1.1	4.6	-2.8
COC(=O)C1=C(N)N(c2ccc(F)cc2)C2=C(C(=O)CCC2)C1c1ccc2c(c1)OCO2 (stereo not drawn)	-19.3	-5.9	1.1	1.1	-9.0	1.1
CC1CC(C)CN(c2ncc3c(n2)CC(c2ccccc2)CC3=O)C1 (stereo not drawn)	14.6	89.7*	0.3	0.1	74.4*	-7.8
CCn1c2ccccc2c2cc(NC(=O)c3ccc(Br)o3)ccc21	-30.5	1.3	0.2	1	76.9*	11.8
Cc1sc(NC(=O)c2ccco2)c(CN2CCN(c3ccccn3)CC2)c1C	17.0	89.0*	0.3	0.1	65.2*	-5.9
O=C(NCCCN1CCOCC1)c1ccccc1	-8.6	11.2	1.1	0.9	-7.3	-1.8
CCc1ccc(-c2cn(-c3nc(C)cc(C)n3)c(=N)o2)cc1	24.0	23.4	0.4	0.8	58.9*	-8.0
Cc1ccc(-c2nc3ccccc3[nH]2)cc1NC(=O)/C=C/c1ccco1	9.4	79.4*	0.5	0.2	47.3	0.7
CC(=O)NCCOC(=O)Nc1ccncc1	0.1	62.5*	0.8	0.4	22.2	-3.5
COc1ccc(/C(O)=C2/C(=O)C(=O)N(Cc3cccnc3)C2c2ccco2)cc1OC (stereo not drawn)	.	36.6	0.7	0.6	25.9	.
COc1ccc(C/C(O)=C(\C#N)c2nc3ccccc3s2)cc1	104.1*	68.4*	1	0.3	-1.4	-11.2
CCCn1c(NCc2ccc3c(c2)OCO3)nc2ccccc21	16.9	29.7	0.4	0.7	59.1*	-2.6
COc1ccc2c(c1)c(=O)cc(C)n2CC(=O)NCc1ccco1	-0.3	6.0	0.5	0.9	49.9	0.0
COC(=O)CCn1nnc(-c2cccs2)n1	-1.9	-2.4	0.2	1	77.9*	0.3
O=C(Cn1cc(SCc2ccccc2Cl)c2ccccc21)N1CCOCC1	9.7	.	.	.	.	0.9

Screening data from PubChem BioAssay.
